In PubChem BioAssay (Tox21):
Values without a mark were called inactive. Active and inactive are the calls of the source. Calls come from the whole dose curve; as a rule, active = well fitted curve in the direction sought with a large enough effect in the repeat runs; inconclusive = weak or mixed curves; inactive = flat fitted curve, though single readings scatter.

assay: qHTS assay to test for compound auto fluorescence at 460 nm (blue) in HEK293 cells (AID 720678); conditions: blue autofluorescence 405/460 nm; series mostly up to 91.3 µM; fluorescence, % of triamterene: at the top concentration
Text: National Center for Advancing Translational Sciences [NCATS]
NIH Chemical Genomics Center [NCGC]
U.S. Environmental Protection Agency [EPA]
National Institutes of Environmental Health Sciences [NIEHS]
National Toxicology Program [NTP]
U.S. Food and Drug Administration [FDA]
Compound auto fluorescence often interferes with screening of the compound library against various biological targets and signaling pathways. Some of these compounds may have fluorophoric properties. Such properties may interfere with the assay outputs resulting in false positives and/or negatives. To decrease such complications and ensure the compound activities are relevant in terms of biological response, the Tox21 10K compound library was screened for auto fluorescence.
From the fluorophores used as reporter signals in our screening assays, the auto fluorescence equivalencies of compounds against three fluorophores have been evaluated: Triamterene, Fluorescein and Rose Bengal sodium for blue, green and red fluorescence, respectively. The fluorescence intensities were measured using Excitation/Emission wavelengths at 405/460nm, 485/535nm and 540/590nm for blue, green and red labels, respectively. This assay includes the blue fluorescence data.
Tox21 Assay Protocol Summary:
2,000 HEK293 cells in 5 uL of culture medium containing 10% dialyzed FBS per well were dispensed into black wall/clear bottom 1536-well plates using a Multidrop Combi Dispenser (Thermo Scientific). The assay plates were incubated for 4-5 hr at 37C to allow cell attachment to the well bottom, followed by the transfer of 23 nL compound or DMSO vehicle by a pintool work station (Kalypsys, San Diego, CA). After the assay plates were incubated overnight at 37C and 5% CO2, fluorescence intensities in the assay plates were measured by an Envision (PerkinElmer, Shelton, CT) plate reader using three labels for measuring blue, green and red fluorescence at […] 460, 535 and 590nm respectively.
% is set by controls: 0 for no effect and ±100 for the full control effect.

Structure (SMILES) | fluorescence, % of triamterene | Potency
CNC(C)(C)Cc1ccccc1 | 0.0048% [at 18.6 µM] | 
C[C@]12C/C(=C/O)C(=O)C[C@@H]1CC[C@@H]1[C@@H]2CC[C@@]2(C)[C@H]1CC[C@]2(C)O |  | inactive
COC(=O)c1ccccc1S(=O)(=O)NC(=O)Nc1nc(C)nc(OC)n1 | 0.0543% | 
CN | -0.0638% [at 95.7 µM] | 
CC(=O)C(Cl)C(=O)N(C)C (stereo not given) | 0.115% | 
O=C(Cl)c1ccccc1F | 0.0116% | 
CCC(OC(C)=O)C(CC(C)NC)(c1ccccc1)c1ccccc1 (stereo not given) | -0.26% [at 95.7 µM] | 
CCOP(=S)(NC(C)C)Oc1ccccc1C(=O)OC(C)C (stereo not given) | 0.232% | 
Cc1c([N+](=O)[O-])c(C)c([N+](=O)[O-])c(C(C)(C)C)c1[N+](=O)[O-] | 0.039% | 
CC(Cc1ccc(O)cc1)NCC(O)c1cc(O)cc(O)c1 (stereo not given) | 0.79% [at 46 µM] | 
ClCBr | 0.0267% [at 95.7 µM] | 
[Cl-].[Cl-].[Cl-].[Yb+3] | -0.0451% | 
CCCCC(CC)COC(=O)OOC(C)(C)C (stereo not given) | -0.0752% | 
CC(=O)[O][Sn]([c]1ccccc1)([c]1ccccc1)[c]1ccccc1 | 0.111% | 
Cc1cc2c3c(c1)C(c1ccccc1)=N[C@@H](NC(=O)c1ccncc1)C(=O)N3CC2 | -0.0972% | 
CCCCCCCCCCCCCCn1cc[n+](C)c1 |  | inactive
c1ccc(Nc2ccc(Nc3ccccc3)cc2)cc1 | 0.0678% | 
COc1cnc(OC)n2nc(NS(=O)(=O)c3c(OCC(F)F)cccc3C(F)(F)F)nc12 | -0.108% | 
COc1c2c(cc3c1OCO3)CCN(C)C2 | 0.0083% [at 18.6 µM] | 
CNN | -0.433% [at 95.7 µM] | 

Structure (SMILES) | fluorescence, % of triamterene | Potency
CCCCON=O | -0.0528% [at 95.7 µM] | 
O=[N+]([O-])c1ccc(Cl)c(Cl)c1Cl | -0.0157% | 
ClC1(Cl)C2(Cl)C3(Cl)C4(Cl)C(Cl)(Cl)C5(Cl)C3(Cl)C1(Cl)C5(Cl)C24Cl (stereo not given) | -0.0766% | 
C=CCBr | -0.0238% [at 95.7 µM] | 
S=C=Nc1ccccc1 | -0.182% [at 95.7 µM] | 
C=CCOC(=O)c1ccccc1N | -0.132% | 
CC(C)N(C(=O)CCl)c1ccccc1 |  | inactive
CCCCCCCc1ccc(O)cc1 | -0.0793% | 
O=P(Cl)(Cl)Cl | -0.0388% [at 95.7 µM] | 
Nc1c(Cl)c(Cl)c(Cl)c(Cl)c1Cl | 0.261% | 
OCC(Br)CBr (stereo not given) | 0.0533% [at 95.7 µM] | 
CCCCn1cc[n+](C)c1 (tested in a mixture with another compound) | -0.0332% | 
CNC(=O)CSP(=O)(OC)OC | -0.107% | 
CCOP(=S)(OCC)Oc1cc(C)nc(N(CC)CC)n1 | -0.0531% | 
CC(=O)[O-].CC(=O)[O-].O.O.[Zn+2] | -0.017% | 
Clc1cc(Cl)c(-c2cc(Cl)c(Cl)cc2Cl)cc1Cl | -0.132% [at 46 µM] | 
CSSC | 0.126% [at 95.7 µM] | 
NC(=O)C(Cl)Cl | -0.401% | 
COC(=O)/C=C(\C)OP(=O)(OC)OC | 0.0774% | 
CN1[C@@H]2CC[C@H]1CC(O)C2 (stereo not given in full) | -0.0006% [at 95.7 µM] | 
